TNAP act mid DEA – human TNAP enzyme activators, primary screen, biochemical, luminescent, intermediate phosphate acceptor level; purified TNAP, CDP-star luminescence, 100 mM DEA, 30 min; stronger effect = higher value; scale: 0 levamisole-inhibited, 1 vehicle-only enzyme; activation factor at 20 µM; 64,000 tested, under 10 active; AID 813, 2007;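 active = activation factor of at least 2 at 20 µM, relative to controls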
Target sequence (P05186 whole entry, looked up): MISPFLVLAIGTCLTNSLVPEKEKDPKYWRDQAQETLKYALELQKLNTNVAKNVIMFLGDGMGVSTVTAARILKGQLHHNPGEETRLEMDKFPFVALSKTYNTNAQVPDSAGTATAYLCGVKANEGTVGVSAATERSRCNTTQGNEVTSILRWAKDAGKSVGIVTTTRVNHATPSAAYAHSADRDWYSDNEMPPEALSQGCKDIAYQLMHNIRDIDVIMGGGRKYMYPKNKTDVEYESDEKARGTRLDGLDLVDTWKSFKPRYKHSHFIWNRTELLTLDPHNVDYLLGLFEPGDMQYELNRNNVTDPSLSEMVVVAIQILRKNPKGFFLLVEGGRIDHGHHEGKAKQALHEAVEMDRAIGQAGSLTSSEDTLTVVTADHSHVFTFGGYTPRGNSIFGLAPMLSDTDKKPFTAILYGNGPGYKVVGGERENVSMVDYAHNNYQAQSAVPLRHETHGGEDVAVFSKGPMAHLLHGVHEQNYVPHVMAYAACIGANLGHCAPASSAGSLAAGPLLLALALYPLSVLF
PostGolgi ctrl – growth inhibition of yeast control strain, primary screen, counter-screen for post-Golgi transport modulator project | efflux-deficient yeast background strain, growth absorbance A615, 16 h | inhibition, % at 10 µM | actives 5% (n = 98,000)
Cav3 T inh – Cav3.2 calcium influx blockers – cell-based, Fluo-4 calcium fluorescence, FDSS, MLSMR library, primary screen. B-score at 10 µM. AID 449739, 2010. Voltage-dependent T-type calcium channel subunit alpha-1H (Homo sapiens), O95180. Cav3.2-expressing cells; stronger effect = lower value. actives 4% (n = 100,000);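 active = single-dose well whose peak fluorescence ratio is a statistical outlier from its plate by either plate-standardised score or position-corrected B-score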
PostGolgi yeast – phenotypic screen on post-Golgi transport, primary screen. post-Golgi transport phenotypic cell assay. inhibition, % at 10 µM. actives 0.9% (n = 98,000). AID 739, 2007;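 also: yeast cells grown in 1536-well plates; yeast grown about 18 h at 30C before absorbance read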
hDAT+cocaine – changed hDAT dopamine uptake under cocaine IC80, either direction, primary screen, cocaine antagonist project, cell-based, LLC-PK1 hDAT, [14C]-dopamine uptake, MLSMR; LLC-PK1 hDAT cells, [14C]-dopamine uptake with cocaine IC80; actives deviate in either direction; B-score at 10 µM; actives 1.3% (n = 110,000); AID 449768, 2010;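 active = Z score or B-score, a plate-position-corrected score, falls beyond the plate's 99.7% confidence bounds, in either direction; inactive = both scores lie inside the 99.7% bounds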
Smad3 FoxH1 inh – Smad3/FoxH1 peptide binding inhibitors, primary screen, biochemical, TR-FRET; Mothers against decapentaplegic homolog 3 (Homo sapiens), P84022; inhibition, % at 25 µM; TR-FRET Smad3/Dy647-FoxH1 peptide binding, europium anti-His; actives 0.29% (n = 88,000);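 active = compounds that reduce the energy-transfer binding signal between the protein and its labelled peptide by more than half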
Large screens that a line does not name were inactive. The list is not random: actives were taken first. Their share in the collection is about 8.7%. Rule as the data show it, unless noted: active = inhibition above about 30%; inactive = the rest.

CCCn1c(SCC(=O)N2CCN(c3ccccc3)CC2)nc2ccccc2c1=O	PostGolgi ctrl 51, Cav3 T inh -6.2
CC1(Cc2ccc3c(c2)OCO3)NC(=O)NC1=O (configuration not stated)	none
COC(=O)C1=C(C)NC(=O)NC1c1cc(Cl)ccc1OC (configuration not stated)	none
O=C(Nc1ccc2c(c1)OCO2)C1CCN(Cc2cnn(-c3ccccc3)c2-n2cccc2)CC1	Cav3 T inh -5.2
CCCCCCn1c(CN2CCCCC2C)nc2c1c(=O)n(C)c(=O)n2C (configuration not stated)	none (no result: TNAP act mid DEA, PostGolgi ctrl, PostGolgi yeast)
CC(C)n1c(SCC(=O)N2CCCC2)nc2c1c(=O)n(C)c(=O)n2C	none
Cc1ccc(C(C(=O)NC2CCCCC2)N(CCC(C)C)C(=O)CNC(=O)c2ccco2)o1 (configuration not stated)	Cav3 T inh -4.7
CC1CCN(S(=O)(=O)c2csc(C(=O)Nc3ccccc3)c2)CC1	none (no result: TNAP act mid DEA)
COc1ccc(Nc2ncc(C(=O)O)c3ccccc23)cc1	none (no result: TNAP act mid DEA)
Cc1ccc2cc(C=C(C#N)C#N)c(N3CCCCC3)nc2c1	PostGolgi ctrl 36 (no result: TNAP act mid DEA, Smad3 FoxH1 inh)
CCOC(=O)C1CCN(C(=O)CNC(=O)OC(C)(C)C)CC1	none (no result: Cav3 T inh)
CCCCOc1ccc(OCCCN2CCOCC2)cc1	none (no result: PostGolgi ctrl, PostGolgi yeast)
CCCC(=O)C1=C(O)C(C(=O)OC)C(C)(C)CC1=N (configuration not stated)	hDAT+cocaine -3.2
COc1cccc(-c2nnc(NC(=O)c3ccc(S(=O)(=O)N4CCOCC4)cc3)o2)c1	none
CN(C)c1nc(N)nc(CSc2n[nH]c(-c3ccccc3)n2)n1	none
Cc1ccc(C2=NNC(=O)C(c3ccc(Cl)cc3)C2)cc1 (configuration not stated)	none (no result: TNAP act mid DEA)
O=C(c1ccco1)N1CCN=C1SCc1cccnc1	PostGolgi yeast 30.1
COc1cccc(NC(=O)CSc2nnnn2C(C)C)c1	none
Cc1ccc2c(c1)c1ncnc(N3CCC4(CC3)OCCO4)c1n2C	none (no result: Cav3 T inh)
O=C(CSc1ncnc2sc3c(c12)CCCC3)c1ccccc1	none (no result: TNAP act mid DEA, PostGolgi ctrl, PostGolgi yeast)
CCOC(=O)c1nn(-c2ccccc2)c(-c2ccccc2)c1C(=O)c1ccccc1	none (no result: TNAP act mid DEA, Smad3 FoxH1 inh)
Cn1c(Cl)cnc1C1CC(=O)c2cc(Cl)ccc2O1 (configuration not stated)	PostGolgi ctrl 38.3
CC(C)C(=O)Nc1nnc(CCN2CCCCC2)s1	none (no result: TNAP act mid DEA)
CCOC(=O)Cc1csc(NC(=O)CSc2nnnn2-c2ccc(C)cc2C)n1	none (no result: TNAP act mid DEA, PostGolgi ctrl, PostGolgi yeast)
C#CCOCCOCCOCCNc1nc(N2CCN(C(=O)[C@H](CCCCN)n3cc(C(N)CO)nn3)CC2)nc(N2CCN(C(=O)[C@H](CCCCN)n3cc(C(N)COC(=O)C(F)(F)F)nn3)CC2)n1 (some centres not stated)	none (no result: TNAP act mid DEA, PostGolgi ctrl, PostGolgi yeast, Smad3 FoxH1 inh)
Cc1cc2nc(SCC(=O)N(C)C)c3c(c2cc1C)CCCC3	PostGolgi ctrl 30.9 (no result: TNAP act mid DEA, Smad3 FoxH1 inh)
COC(=O)c1ccc(COC(=O)CCc2nc(-c3ccccc3)c(-c3ccccc3)o2)cc1	Cav3 T inh -5.2 (no result: TNAP act mid DEA)
COc1cc(CNCCc2c[nH]c3ccccc23)ccc1OCc1ccc(F)cc1	PostGolgi ctrl 41, hDAT+cocaine 4.4 (no result: TNAP act mid DEA, Smad3 FoxH1 inh)
COc1ccc(Cl)cc1NC(=O)CCn1cnc2ccccc2c1=O	none
Cc1ccc(-c2c3c(=O)n(C)c(=O)n(C)c3cn2N2CCOCC2)cc1	PostGolgi ctrl 50.6
O=C(O)c1ccccc1/C=N/N=C1c2ccccc2-c2ccccc21	Smad3 FoxH1 inh 62 (no result: TNAP act mid DEA, PostGolgi ctrl, Cav3 T inh, PostGolgi yeast, hDAT+cocaine)
COC(=O)c1c(NC(=O)c2c(C)noc2C)sc2c1CCCCCC2	none
CC1Cc2ccccc2N1C(=O)COC(=O)c1ccc(S(=O)(=O)N(C)C)cc1 (configuration not stated)	PostGolgi yeast 30
O=C(O)c1ccc(CN2C(=O)c3ccccc3S2(=O)=O)cc1	none
CCOC(=O)N1CCC(NC(=O)C2CCN(S(=O)(=O)c3cccc4cccnc34)CC2)CC1	none
COc1ccc(C(c2nnnn2CC2CCCO2)N2CCC(C(N)=O)CC2)cc1 (configuration not stated)	none (no result: TNAP act mid DEA, PostGolgi ctrl, PostGolgi yeast)
c1ccc(-c2ccccc2-c2nc(-c3ccncc3)no2)cc1	PostGolgi ctrl 56
COc1ccc(OC)c(CCNC(=O)CS(=O)(=O)Cc2nc(-c3ccc(C)cc3)oc2C)c1	Cav3 T inh -5.9
CCOC(=O)C(=CNc1cc(C)nn1-c1ccc(Cl)cc1)C(=O)OCC	PostGolgi ctrl 40 (no result: TNAP act mid DEA)
Cc1ccc(N(CN2CCCC2=O)C(=O)c2ccc(OC(C)C)cc2)cc1	PostGolgi ctrl 32 (no result: Smad3 FoxH1 inh)
Cn1c(Oc2ccc3c(c2)OCO3)nc2c1c(=O)n(Cc1ccccc1)c(=O)n2C	PostGolgi ctrl 31 (no result: TNAP act mid DEA)
CCn1c(C)nc2cc(-c3nnc(-c4c(-c5ccccc5)noc4C)o3)ccc21	none
Cc1c(CCOC(=O)C23CC4CC(CC(C)(C4)C2)C3)sc[n+]1Cc1ccccc1	PostGolgi ctrl 33.8 (no result: TNAP act mid DEA, Smad3 FoxH1 inh)
CCc1nc2sc3c(c2c(=O)n1NC(=O)CCl)CCCC3	none (no result: TNAP act mid DEA)
CCSc1nnc2c(n1)OC1(CCCC1)Nc1ccccc1-2	none (no result: Cav3 T inh)
O=C(Cc1ccc(Cl)cc1)Nc1ccc(N2CCN(C(=O)c3ccco3)CC2)c(Cl)c1	PostGolgi ctrl 59.7
Cc1ccc(N2CCN(C(=O)CCc3nc4ccccc4[nH]3)CC2)c(C)c1	Cav3 T inh -4.75 (no result: TNAP act mid DEA)
CSc1cccc(NC(=O)C2CCN(S(=O)(=O)c3ccc(F)cc3)CC2)c1	none
CCOC(=O)c1sc(NC(=O)c2cc(-c3ccccc3)nc3ccccc23)c(C#N)c1C	Cav3 T inh -4.1 (no result: TNAP act mid DEA, Smad3 FoxH1 inh)
COc1ccc(Nc2ncc(C(=O)N3CCN(c4ccc(F)cc4)CC3)c3ccccc23)cc1	Cav3 T inh -5.9 (no result: TNAP act mid DEA)
Cc1nnc(SCc2ccc(C(=O)O)cc2)s1	none (no result: TNAP act mid DEA)
Cc1c(N2C(=O)c3ccc(Br)cc3C2=O)c(=O)n(-c2ccccc2)n1C	Cav3 T inh -4.4 (no result: TNAP act mid DEA)
O=C(COC(=O)Cc1ccc(S(=O)(=O)N2CCCCC2)s1)Nc1ccc2c(c1)OCO2	PostGolgi ctrl 36
O=C(Nc1nccs1)C1CCCN(S(=O)(=O)c2cccc3cccnc23)C1 (configuration not stated)	none
COc1ccc(-n2c(SCC(=O)Nc3ccccc3)nc3c(c2=O)SCC3)cc1	PostGolgi ctrl 40

High-throughput results (PubChem)
